# Screening data (PubChem BioAssay)
# Only some compounds are listed: those with a hit (about 3.7% of all), similar ones and a draw of the others.
# VDR inhibitor – blocks the human vitamin D receptor. P11473. VDR-SRC2-3 peptide fluorescence polarization, 2 h. Potency, µM, for the others: max response, negative = inhibition, hits mostly inhibitors. 400,000 compounds, 0.93% hits. AID 504847; also: potency is read from the fitted curve at half-maximal effect; % is scaled to controls: 0 for no effect and ±100 for the full control effect
#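 Signal is fluorescence polarization, reporting how far test compounds block the interaction of VDR with the SRC2-3 coregulator peptide after a 2 h room-temperature incubation.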
# PLK1 PBD inh – PLK1 (human) polo-box domain binding inhibition. P53350. 360,000 compounds, 2.8% hits. Potency, µM, without a hit: max response, negative = inhibition, most hits filed as inhibitors. Plk1 PBD binding of FITC phosphopeptide, fluorescence polarization; also: potency is read from the fitted curve at half-maximal effect; series mostly up to about 57 µM; % is scaled to controls: 0 for no effect and ±100 for the full control effect; nearly all actives have a fitted effect of over 65% in size
# FEN1 inh-1 – blocks human flap endonuclease 1; Recombinant FEN1 flap cleavage, fluorescence, 15 min; Potency, µM (highest dose often 114 µM), for the others: top-dose activity change, negative = inhibition, hits mostly inhibitors; 390,000 compounds, 0.35% hits; AID 588795; P39748; also: potency is read from the fitted curve at half-maximal effect; % is scaled to controls: 0 for no effect and ±100 for the full control effect; nearly all actives have a fitted effect of over 65% in size
#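 Quantitative HTS format: each compound was titrated, incubated with 10 nM nuclease for 15 min at room temperature, then challenged with flap substrate at 50 nM final. Signal change over 15 min gave concentration–effect curves.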
# WRN helicase inh-1 – inhibitors of human WRN helicase. WRN helicase unwinding, fluorescent forked duplex, kinetic. Potency, µM (doses to about 114 µM), for the others: top-dose activity change, negative = inhibition, hits mostly inhibitors. 360,000 compounds, 0.46% hits; also: potency is read from the fitted curve at half-maximal effect; % is scaled to controls: 0 for no effect and ±100 for the full control effect; nearly all actives have a fitted effect of over 55% in size
#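 Primary qHTS, 1536-well format. 20 nM WRN + compound, 15 min RT; start with 100 nM forked fluorophore/quencher duplex, 2 mM ATP (final); kinetic read ex 525/em 598 nm.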
# PI5P4K alpha inh – inhibitors of human PI5P4K alpha; PI5P4Kalpha enzyme, ADP-Glo luminescence, 60 min; hits give low values; 330,000 compounds, 1.2% hits; max response, %; AID 652105; P48426; active = max response of -50% or lower; inconclusive = between -30% and -50%; inactive = -30% or higher; also: value at the top dose of about 77 µM; % is scaled to controls: 0 for no effect and ±100 for the full control effect
#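 Controls without substrate or without enzyme flank wells where PI5P4Kalpha converts substrate using 5 microM ATP (final). Incubation lasts 60 minutes at room temperature; ADP formed is read by ADP-Glo luminescence.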
# TCR act – T cell receptor activation; 330,000 tested, under 10 active; primary human leukocytes, anti-CD3, IL-2 HTRF, 48 h; Potency, µM (series often up to 9.22 µM), for the others: at the highest dose activation of IL-2 secretion, hits mostly activators; also: % of control where 0% means no effect
#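 IL-2 release read by HTRF sandwich (Eu cryptate donor, d2 acceptor, 665 nm emission) after 48 hr exposure of primary human leukocytes to compound together with anti-CD3 beads in the absence of co-stimulatory signals.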
# VDR confirm – confirmation of human vitamin D receptor inhibitors | VDR-coactivator inhibition assay, qHTS confirmation | Potency, µM, most hits filed as inhibitors | shares compounds with VDR inhibitor | 840 compounds, 89% hits; also: potency is read from the fitted curve at half-maximal effect
# VDR FP fluor – confirmation of human VDR-coactivator binding inhibitors, fluorescein label; shares compounds with VDR inhibitor; VDR-coactivator binding, fluorescein fluorescence polarization; Potency, µM (doses to about 57.1 µM), for inactives: at the highest dose activity change, negative = inhibition, most hits filed as inhibitors; 840 compounds, 48% hits; AID 602200; also: potency is read from the fitted curve at half-maximal effect
# VDR bla reporter – VDR (human) inhibition, cell-based beta-lactamase validation | Potency, µM (top dose mostly 46.1 µM), for the others: at the highest dose activity change, negative = inhibition, most hits filed as inhibitors | VDR beta-lactamase reporter cells, FRET ratio; cells co-treated with VDR agonist LG190178 | shares compounds with VDR inhibitor | AID 602202 | 840 compounds, 23% hits; also: potency is read from the fitted curve at half-maximal effect; % is scaled to controls: 0 for no effect and ±100 for the full control effect
# VDR viability – cell toxicity, VDR inhibitor hit counter-screen; shares compounds with VDR inhibitor; cytotoxicity counter-screen, cell viability, qHTS; Potency, µM (doses to about 48.3 µM), without a hit: at the top dose activity change, negative = cytotoxicity, hits mostly cytotoxic; 840 compounds, 18% hits;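 also: potency is read from the fitted curve at half-maximal effect; plate controls were DMSO for no effect and high-concentration cycloheximide for full effect; nearly all actives have a fitted effect of over 75% in size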
# FEN1 inh-2 – confirmation of human FEN1 inhibitors; shares compounds with FEN1 inh-1; FEN1 flap cleavage, TAMRA/BHQ2 fluorogenic DNA substrate; Potency, µM, hits mostly inhibitors; 880 compounds, 79% hits; also: potency is read from the fitted curve at half-maximal effect; nearly all actives have a fitted effect of over 60% in size
# WRN helicase inh-2 – confirmation of human WRN helicase inhibitors; shares compounds with WRN helicase inh-1; WRN helicase DNA unwinding, fluorescence kinetic; Potency, µM (top dose mostly 57.1 µM), without a hit: at the top dose activity, negative = inhibition, most hits filed as inhibitors; 610 compounds, 63% hits; AID 720497; also: potency is read from the fitted curve at half-maximal effect; nearly all actives have a fitted effect of over 65% in size
# TO DNA binding – binds DNA, flagged in WRN inhibitor counterscreen. shares compounds with WRN helicase inh-1. thiazole orange DNA binding displacement, fluorescence. Potency, µM (top dose mostly 57.1 µM), for inactives: at the top dose activity change, negative = inhibition, hits mostly inhibitors. 610 compounds, 10% hits;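 also: drop in dye fluorescence marks compound binding to DNA; potency is read from the fitted curve at half-maximal effect; % is scaled to controls: 0 for no effect and ±100 for the full control effect; nearly all actives have a fitted effect of over 60% in size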
# BLM counter – blocks human BLM helicase in WRN counterscreen; Recombinant BLM helicase DNA unwinding, red fluorescence; Potency, µM (doses to about 57.1 µM), without a hit: at the highest dose activity change, negative = inhibition, usual class: inhibitors; shares compounds with WRN helicase inh-1; 610 compounds, 60% hits; also: potency is read from the fitted curve at half-maximal effect; nearly all actives have a fitted effect of over 60% in size
# Target sequence (P54132 whole entry, looked up): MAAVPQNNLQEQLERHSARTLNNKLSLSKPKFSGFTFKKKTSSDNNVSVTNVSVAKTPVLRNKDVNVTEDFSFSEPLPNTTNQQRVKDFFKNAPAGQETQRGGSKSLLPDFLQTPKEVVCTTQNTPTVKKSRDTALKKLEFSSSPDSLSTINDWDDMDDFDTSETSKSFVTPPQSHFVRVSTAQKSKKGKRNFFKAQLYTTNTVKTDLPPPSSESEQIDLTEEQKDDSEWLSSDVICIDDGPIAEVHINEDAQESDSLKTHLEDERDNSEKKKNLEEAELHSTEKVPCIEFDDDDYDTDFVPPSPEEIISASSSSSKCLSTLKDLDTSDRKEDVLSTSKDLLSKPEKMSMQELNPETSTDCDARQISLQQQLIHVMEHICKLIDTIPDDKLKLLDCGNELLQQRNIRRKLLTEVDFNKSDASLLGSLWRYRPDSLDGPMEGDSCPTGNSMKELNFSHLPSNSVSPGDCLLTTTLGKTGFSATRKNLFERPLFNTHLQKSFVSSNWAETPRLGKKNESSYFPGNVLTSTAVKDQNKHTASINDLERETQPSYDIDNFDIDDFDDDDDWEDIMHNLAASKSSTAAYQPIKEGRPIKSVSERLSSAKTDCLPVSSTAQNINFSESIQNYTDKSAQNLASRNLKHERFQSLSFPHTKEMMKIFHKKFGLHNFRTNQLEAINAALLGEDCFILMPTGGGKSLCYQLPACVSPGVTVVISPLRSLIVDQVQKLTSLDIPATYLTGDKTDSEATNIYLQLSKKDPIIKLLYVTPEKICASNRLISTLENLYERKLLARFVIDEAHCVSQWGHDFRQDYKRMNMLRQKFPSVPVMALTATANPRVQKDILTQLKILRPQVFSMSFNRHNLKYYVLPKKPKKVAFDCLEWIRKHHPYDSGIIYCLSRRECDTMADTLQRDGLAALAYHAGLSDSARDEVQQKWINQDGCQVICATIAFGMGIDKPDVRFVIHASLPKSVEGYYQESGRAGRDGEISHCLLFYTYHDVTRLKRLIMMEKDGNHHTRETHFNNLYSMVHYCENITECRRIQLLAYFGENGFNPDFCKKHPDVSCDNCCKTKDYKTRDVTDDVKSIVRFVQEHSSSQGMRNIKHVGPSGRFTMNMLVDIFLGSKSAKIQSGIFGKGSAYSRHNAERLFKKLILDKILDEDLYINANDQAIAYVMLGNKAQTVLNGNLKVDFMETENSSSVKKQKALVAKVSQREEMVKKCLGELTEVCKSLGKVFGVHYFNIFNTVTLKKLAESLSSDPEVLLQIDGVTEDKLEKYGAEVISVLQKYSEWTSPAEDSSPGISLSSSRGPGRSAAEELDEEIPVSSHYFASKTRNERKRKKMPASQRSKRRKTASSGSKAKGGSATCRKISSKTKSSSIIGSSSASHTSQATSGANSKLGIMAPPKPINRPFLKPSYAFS
# ADP-Glo interf – counter-screen for PI5P4K inhibitors: ADP-Glo detection interference, no enzyme | 1,100 tested, under 10 active | shares compounds with PI5P4K alpha inh | ADP-Glo detection counter-screen, luciferase luminescence, no enzyme | Potency, µM (series often up to 76.9 µM), for the others: at the top dose activity change, negative = inhibition, most hits filed as inhibitors | AID 743285
# TbPYK inh – confirmation of Trypanosoma brucei pyruvate kinase inhibitors. recombinant TbPYK, Kinase-Glo ATP luminescence. 890 compounds, 67% hits. Potency, µM (top dose mostly 76.9 µM), without a hit: at the highest dose activity change, negative = inhibition, most hits filed as inhibitors. shares compounds with PLK1 PBD inh; also: potency is read from the fitted curve at half-maximal effect; % is scaled to controls: 0 for no effect and ±100 for the full control effect; nearly all actives have a fitted effect of over 70% in size
# TbPYK ADP-Glo – TbPYK inhibition, orthogonal confirmation | shares compounds with PLK1 PBD inh | recombinant TbPYK, ADP-Glo luminescence, 60 min | Potency, µM (titrated, usually from 76.9 µM), inactives show top-dose activity change, negative = inhibition, usual class: inhibitors | 890 compounds, 62% hits | AID 720584; also: potency is read from the fitted curve at half-maximal effect; % is scaled to controls: 0 for no effect and ±100 for the full control effect; nearly all actives have a fitted effect of over 75% in size
# Active calls of the source: *; ? = inconclusive; / = no result shown; [ ] = remark or other dose. Unless noted, calls follow the shape of the dose curve; as a rule, active = well fitted curve in the direction sought with a large enough effect; inconclusive = small, poorly fitted or top-dose-only effect, or another doubt; inactive = no such curve, though single readings can be large; an effect the other way counts as inactive or inconclusive.
SMILES,VDR inhibitor,PLK1 PBD inh,FEN1 inh-1,WRN helicase inh-1,PI5P4K alpha inh,TCR act,VDR confirm,VDR FP fluor,VDR bla reporter,VDR viability,WRN helicase inh-2,TO DNA binding,BLM counter,others
CC1CCCCN1CC(=O)NC(c1ccccc1)c1ccccc1 (stereo unspecified),-17%,-2%,14%,3%,8,-8%,/,/,/,/,/,/,/,
Nc1ccc2c(c1)C(=O)C(=O)c1ccccc1-2,20µM*,1.5µM*,?,35µM*,-27,3%,6.7*,?,4.1µM*,2.9µM*,19µM*,?,3.4µM*,TbPYK inh=14µM*;TbPYK ADP-Glo=?
CCOc1ccccc1C=C1SC(=S)N(CC)C1=O,-9%,4%,-1%,3%,-1,8%,/,/,/,/,/,/,/,
NC(=O)COc1ccc(/C=C2\C(=O)ON=C2c2ccccc2)cc1,?,2.1µM*,1%,40µM*,?,4%,8.9*,13µM*,?,?,19µM*,?,?,
Cc1csc(NC(=O)CCNC(=O)c2ccc([N+](=O)[O-])cc2)n1,-8%,-9%,4%,3%,-3,-2%[46.1 µM],/,/,/,/,/,/,/,
COc1ccccc1CNc1ccc(-c2nc(-c3ccccn3)no2)cc1[N+](=O)[O-],4%,/,9%,/,/,/,/,/,/,/,/,/,/,
COc1ccc(Cl)cc1NC(=O)c1c(NCc2sccc2C)sc2c1CCCC2,18µM*,/,79µM*,/,/,/,3.5*,3.2µM*,2%,12%,-20%,?,?,
ClC(Cl)(c1nnnn1-c1ccccc1)c1nnnn1-c1ccccc1,3.5µM*,1.9µM*,50µM*,6.3µM*,?,1%[46.1 µM],3.4*,?,?,16µM*,?,2%,?,
COc1ccc2[nH]c3c4c(ccc3c2c1)C(=O)C=CC4=O,?,?,-7%,-14%,-65*,4%,7.1*,5µM*,6.5µM*,?,/,/,/,TbPYK inh=5µM*;TbPYK ADP-Glo=?
CC1=CC(=O)C(C(C)C)=CC1=NC(=O)c1ccc(C)cc1,25µM*,2.7µM*,15%,7%,-11,-3%,3.8*,?,?,?,/,/,/,TbPYK inh=7.9µM*;TbPYK ADP-Glo=7.9µM*
CC(NC(=O)c1sc2cc([N+](=O)[O-])ccc2c1Cl)C(C)(C)C (stereo unspecified),?,1.2µM*,-5%,?,-52*,-1%[46.1 µM],5.6*,3.2µM*,-8%,20%,/,/,/,ADP-Glo interf=-3%;TbPYK inh=4µM*;TbPYK ADP-Glo=11µM*
CCN(C)c1ccc(/C=C/c2ccnc3ccccc23)cc1,/,/,-5%,/,/,/,/,/,/,/,/,/,/,
CCCNC(=O)c1ccc2c(c1)N=C(C)c1c(C)ccc(C)c1S2,7%,/,-15%,/,/,/,/,/,/,/,/,/,/,
CC(NC(=O)COC(=O)/C=C/c1ccc([N+](=O)[O-])cc1)c1ccccc1 (stereo unspecified),-5%,4%,-100%,?,16,-1%[46.1 µM],/,/,/,/,-3%,-4%,-7%,
Oc1cc2c(cc1C(c1ccc(Br)cc1)N1CCCC1)OCO2 (stereo unspecified),40µM*,1.5µM*,1%,45µM*,-102*,3%,13*,10µM*,-4%,?,?,-11%,?,
COc1ccc(S(=O)(=O)Nc2cc(Sc3ncn[nH]3)c(O)c3ccccc23)cc1,20µM*,/,6.3µM*,9.5µM*,/,/,21*,?,?,18µM*,24µM*,-14%,?,FEN1 inh-2=?
CCN(CC)S(=O)(=O)c1ccc(NC(=O)CN(c2ccccc2)S(=O)(=O)N(C)C)cc1,-11%,/,-6%,/,/,/,/,/,/,/,/,/,/,
O=C(O)CSc1cc(NS(=O)(=O)c2ccc(Cl)cc2)c2ccccc2c1O,3.5µM*,1.3µM*,35µM*,13µM*,-55*,5%,30*,?,?,?,?,-12%,?,FEN1 inh-2=76*
CC(=O)N1CCN(S(=O)(=O)c2cccc(C(=O)Nc3ccc(F)c(F)c3)c2)CC1,3%,-8%,-16%,-8%,-19,3%,/,/,/,/,/,/,/,ADP-Glo interf=-1%
COc1ccc(-c2noc(-c3ccc(N4CCC(C)CC4)c([N+](=O)[O-])c3)n2)cc1OC,4%,/,-12%,/,/,/,/,/,/,/,/,/,/,
COc1ccc(NC(=O)/C(Cl)=C(/Cl)S(=O)Cc2ccccc2)cn1 (stereo unspecified),14µM*,2.1µM*,-18%,32µM*,-5,0%,4.2*,?,?,?,?,-3%,-19%,
